Screen size: about 360,000 compounds; about 11,000 (3.1%) were called active. This excerpt belongs to a sample that is enriched for actives. Values without a mark were called inactive. Rule as the data show it: active = activity change below about -30%; inactive = the rest.
Each compound was assayed against D(1A) dopamine receptor (Homo sapiens) (UniProt P21728) (assay: Antagonist of Human D 1 Dopamine Receptor: qHTS). Details: HEK293 TREx D1 cells, calcium flux, dopamine EC80; at 10 µM; stronger effect = lower value.
D(1A) dopamine receptor (Homo sapiens), sequence (P21728 whole entry, looked up): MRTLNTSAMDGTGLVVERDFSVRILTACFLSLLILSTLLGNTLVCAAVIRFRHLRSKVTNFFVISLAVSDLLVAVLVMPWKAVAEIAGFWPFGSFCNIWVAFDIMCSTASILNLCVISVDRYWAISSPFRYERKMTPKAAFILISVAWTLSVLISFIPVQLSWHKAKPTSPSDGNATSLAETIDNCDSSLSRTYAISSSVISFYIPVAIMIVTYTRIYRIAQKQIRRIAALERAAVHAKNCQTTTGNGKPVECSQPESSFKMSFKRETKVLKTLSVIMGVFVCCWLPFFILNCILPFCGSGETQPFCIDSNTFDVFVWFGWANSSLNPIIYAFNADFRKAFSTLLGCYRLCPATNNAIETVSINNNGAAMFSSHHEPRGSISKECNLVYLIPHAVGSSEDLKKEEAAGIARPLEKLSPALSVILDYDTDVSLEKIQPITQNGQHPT
Summary of the method: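 HEK293 T-REx cells expressing inducible, force-coupled D1 receptor; no-wash Ca dye, 30–90 min RT. Cmpd → 180 s read at 1 Hz → EC80 DA → 180 s read.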
`CCOC(=O)c1ccc(NC(=O)C2CC(=O)NC(=Nc3ccc(C)c(C)c3)S2)cc1` (centres undefined) was tested, and the activity change, negative = inhibition was -1.43%. With `CC(Oc1ccc(Cl)cc1Cl)C(=O)/C=C/N(C)C` (centres undefined) the activity change, negative = inhibition was -37.2% (active). Compound `O=[S+]([O-])(c1ccc2c(c1)OCCO2)N1CCN([S+](=O)([O-])c2c(Cl)cc(Cl)cc2Br)CC1` has an activity change, negative = inhibition of -16.4%. `O=C(NCCCN1CCCC1=O)c1cccc(S(=O)(=O)NCc2ccccc2)c1` was tested, and the activity change, negative = inhibition was -24.9%. In the case of `Cn1nnc(NC(=O)CSc2ncn[nH]2)n1`, the activity change, negative = inhibition is reported as -31.7% (active). `COc1ccccc1-c1cc(C(F)(F)F)nc(S(=O)(=O)CCCC(=O)Nc2cc(C)ccc2O)n1` was tested, and the activity change, negative = inhibition was -0.269%. With `CNS(=O)(=O)c1cccc(C(=O)NCC2CCCCC2)c1` the activity change, negative = inhibition was 15.5%. In the case of `CC(C)Oc1ccc(CNC(=O)C2CCN(c3nc4ccccc4n(C)c3=O)CC2)cc1`, the activity change, negative = inhibition is reported as 18.8%. In the case of `CCOc1ccccc1NC(=O)CCn1cnnn1`, the activity change, negative = inhibition is reported as -17.8%. `COc1ccccc1CNC(=O)C1CCN(c2nc3ccccc3o2)CC1` was tested, and the activity change, negative = inhibition was 15.4%. In the case of `COc1cc2nc(NCC(C)c3ccccc3)n3nc(-c4ccccc4)nc3c2cc1OC` (centres undefined), the activity change, negative = inhibition is reported as -4.86%. In the case of `CN1CCC(OC(=O)COc2ccc(Cl)cc2Cl)CC1`, the activity change, negative = inhibition is reported as -9.08%. In the case of `CN(C)CCCn1c(-c2ccc(Cl)cc2)csc1=Nc1ccccc1`, the activity change, negative = inhibition is reported as -34.7% (active). For `Cc1cccc(-n2nc3c(c2NC(=O)c2cc4ccccc4o2)CS(=O)(=O)C3)c1`, the activity change, negative = inhibition was -49.1% (active). In the case of `COc1ccc(C(CC(=O)Nc2ccc(C)cc2)NC(=O)C(F)(F)F)cc1` (centres undefined), the activity change, negative = inhibition is reported as -43.5% (active). In the case of `O=c1oc(-c2ccco2)nc2sc3c(c12)CCCCC3`, the activity change, negative = inhibition is reported as -12.2%. `O=C(Nc1ccccc1)C1CCN(C(=O)c2ccc(Br)cc2)CC1` gave an activity change, negative = inhibition of -21.4%. For `CCCCOc1ccc(Cn2c(=O)oc3ccc(C)cc32)cc1OC`, the activity change, negative = inhibition was -3.29%. Work on `CN(c1ccc(O)cc1)c1nc(-c2cccnc2)cs1` yielded an activity change, negative = inhibition of 1.14%. In the case of `CN1CCN(c2ccc([N+](=O)[O-])c(Sc3nc4ccccc4[nH]3)c2)CC1`, the activity change, negative = inhibition is reported as -1.85%. `Cc1ccc(C)c(N2CCN(C(=O)Cc3c(C(=O)O)c(C)cn3C)CC2)c1` gave an activity change, negative = inhibition of 3.31%. Work on `CCc1ccccc1NC(=O)N1CCN(C(=O)c2nsc3ccccc23)CC1` yielded an activity change, negative = inhibition of 5.59%. Work on `COc1ccc2cc(C(=O)NCC3CCCO3)[nH]c2c1` (centres undefined) yielded an activity change, negative = inhibition of -7.79%. In the case of `CCOc1cc(C)c(S(=O)(=O)NCc2ccccn2)cc1C`, the activity change, negative = inhibition is reported as -15%.

— PubChem BioAssay AID504652 (National Center for Advancing Translational Sciences (NCATS), 2011)
% is scaled to controls: 0 for no effect and ±100 for the full control effect.
